The text below walks through data of PubChem BioAssay (EPA / NIEHS).

The nature of assay [1]: CCTE_Harrill_HTTr_Apoptosis_PRF_DMEM_12hr: (Pilot) CCTE's 12-hour Apoptosis Assessment for the High-Throughput Transcriptomics (HTTr) Platform, in MCF-7 cells cultured in phenol red-free DMEM + 10% charcoal-stripped fetal bovine serum, Harrill Lab (AID 2283985). In outline: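 Caspase-3/7 activity by CellEvent Green high content imaging after 12 h compound exposure (eight concentrations) in MCF-7 grown in phenol red-free DMEM plus 10% charcoal-stripped serum; DMSO as baseline.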

The nature of assay [2]: Tanguay_ZF_120hpf_MUSC: Oregon State University Tanguay Lab 120 Hour Post-fertilization zebrafish Assay for Muscle Malformation (AID 2284401). In outline:
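Scored as a binary brightfield endpoint at 120 hpf, fitted versus DMSO. Single dechorionated wild-type (Tropical 5D) zebrafish embryos per well, statically exposed at 28C from 6 hpf onward with final DMSO 0.64%.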

Calls of active or inactive are those of the source. The calls were made as follows: active = hit-call score of the fitted dose curve at least 0.9, where 1 is the maximum; inactive = score below 0.9.

Regarding `CC1(C)NC(=O)N(c2ccc([N+](=O)[O-])c(C(F)(F)F)c2)C1=O`, the outcome in assay [1] was inactive. Consider `OCC(F)(F)C(F)(F)C(F)(F)C(F)(F)C(F)(F)C(F)(F)F`, for which the molecule was called inactive in assay [2].

For the molecule `FC(F)(F)C(F)(F)C(F)(F)C(F)(F)C(F)(F)C(F)(F)I`, the outcome in assay [2] was inactive.

Take `O=C(O)C(F)(F)C(F)(F)F`: the call in assay [2] was inactive.
